Screens (PubChem)
KDM5B inh – inhibitors of human KDM5B histone demethylase. Q9UGL1. KDM5B demethylase, FDH-coupled NADH fluorescence (FDH is formaldehyde dehydrogenase). Potency, µM (doses to about 57.7 µM), actives largely listed as inhibitors. 220,000 compounds, 2.6% hits; active = well fitted inhibition curve with a large enough effect; note: 0% is about no effect; nearly all actives have a fitted effect of over 70% in size
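Coupled FDH/NAD⁺ fluorescence readout. KDM5BΔAP 200 nM final; compound titration, 10 min RT preincubation; substrate mix 12.5 µM H3K4me3, 25 µM 2-OG, 50 µM Fe(II), 100 µM ascorbate, 0.25 mM NAD⁺, 0.25 U/mL FDH; ΔRFU over 30 min.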
Starred values were filed as active, the others as inactive. Many of the other results were omitted from the sample, so hits are more common in it than they were. Potency is the fitted concentration of half-maximal effect.

CNC(=O)C1(C)CN(Cc2ccccc2)Cc2ccc(N3CCOCC3)nc21 (configuration not stated) was read as KDM5B inh 35.5µM*.
Screening CC(NC(=O)C(C)NC(=O)CNC(=O)OCc1ccccc1)C(=O)O (configuration not stated) returned KDM5B inh inactive.
`Cc1ccc(Cl)cc1-n1ncc2c(NCC3CCCO3)ncnc21` (configuration not stated) gave KDM5B inh inactive.
CC(C)c1cccc(C(C)C)c1NC(=O)c1ccc2c(c1)CCC2 was read as KDM5B inh inactive.
For CN(C)C[C@@H]1CN(c2ccncn2)C[C@H]1NC(=O)COc1ccc(F)cc1 the results were KDM5B inh inactive.
For Cc1cc(=S)n2cn[nH]c2n1 the results were KDM5B inh inactive.
Screening CC(=O)c1ccc(OC(=O)C23CC4CC(CC(Cl)(C4)C2)C3)cc1 returned KDM5B inh inactive.
`CNC(=O)c1cc(-c2ccccc2)cc2c1OCCN2Cc1cccnc1` gave KDM5B inh 31.6µM*.
`c1ccn2cc(CSc3ccc4c(c3)OCCCO4)nc2c1` gave KDM5B inh inactive.
For CCOc1ccc(C(=O)N2CCN(c3ncccn3)CC2)cc1 the results were KDM5B inh inactive.
`COC(=O)[C@@H]1Cc2c([nH]c3ccccc23)[C@H]2C[C@@H](NCc3cccnc3)C[C@@H](c3ccc(F)c(F)c3)N21` gave KDM5B inh 25.1µM*.
`COc1ccc(NC(=O)Nc2nnc(-c3ccccc3)s2)cc1` gave KDM5B inh inactive.
Cc1cc(C(=O)N2CCN(c3ncccn3)CC2)nn1C was read as KDM5B inh inactive.
Screening O=C(NCc1nnc2cc(-c3nc(C4CC4)no3)ccn12)c1ccccc1Cl returned KDM5B inh 22.4µM*.
For CC(=O)Nc1ccc(C2(C(=O)N(C)Cc3ccccc3)CCCCC2)cc1 the results were KDM5B inh inactive.
For Cc1noc(C)c1CCCNC(=O)[C@@]12CNC[C@@H]1CN(Cc1ccccc1)C2 the results were KDM5B inh inactive.
Screening Cc1cccc(-n2nc(-c3c(C)nc4scc(CC(=O)NCCC(C)C)n4c3=O)cc2C)c1 returned KDM5B inh 25.1µM*.
O=C(/C=C/c1ccc(-c2ccc(Cl)c(Cl)c2)o1)c1ccc(Br)cc1 was read as KDM5B inh inactive.
Screening CC1=C/C(=N/NC(=S)Nc2c(C)cccc2C)CC1 returned KDM5B inh inactive.
O=C(CCC1CCCC1)Nc1nc(-c2ccc(F)cc2)cs1 was read as KDM5B inh inactive.
`Cn1cc(S(=O)(=O)NC2CC(c3cc(N4CCC(O)C4)ncn3)C2)cn1` (configuration not stated) gave KDM5B inh inactive.
For CC(c1cccs1)N(C)S(=O)(=O)c1cc(C(=O)O)cs1 (configuration not stated) the results were KDM5B inh inactive.
`CCS(=O)(=O)c1ncc(Cl)c(C(=O)N(Cc2ccccc2)C2CCS(=O)(=O)C2)n1` (configuration not stated) gave KDM5B inh inactive.
O=C(O)c1cccnn1 was read as KDM5B inh inactive.
For O=C(Cc1ccc(Cl)cc1Cl)N1CCN(c2ccccc2O)CC1 the results were KDM5B inh inactive.
Screening Cn1cc(C(=O)N2CCN(C(=O)c3ccccc3)CC2)c2ccccc21 returned KDM5B inh inactive.
CCn1cc(Br)c(C(=O)Nc2cc(C(F)(F)F)ccc2Cl)n1 was read as KDM5B inh inactive.
Screening CCOC(=O)c1cccc(NC(=O)C(CC)n2cnc3ccccc3c2=O)c1 (configuration not stated) returned KDM5B inh inactive.
Cc1cc2oc(C(=O)N(Cc3ccco3)Cc3ccco3)cc(=O)c2cc1Cl was read as KDM5B inh inactive.
CN1CC(=O)N(C2CCCNC2)Cc2c1ncnc2N1CCN(c2ncccn2)CC1 (configuration not stated) was read as KDM5B inh inactive.
Screening Cc1nc2cc(NC(=O)COc3cc(Cl)ccc3Cl)ccc2o1 returned KDM5B inh inactive.
For CS(=O)(=O)c1ccc(CN2CCCC(Cc3nc4ccccc4[nH]3)C2)cc1 (configuration not stated) the results were KDM5B inh inactive.
Screening O=C(CCC[C@@H]1[C@H]2CCCN3CCC[C@@H](CN1C(=O)c1ccccc1)[C@@H]23)NCCCN1CCCCC1 returned KDM5B inh inactive.
Screening O=C(c1ccc2nccnc2c1)N1CCn2nc(Cc3ccccc3)cc2C1 returned KDM5B inh inactive.
COc1ccc(C(=O)Cn2c(N3CCCCCC3)nc3c2c(=O)n(C)c(=O)n3C)cc1 was read as KDM5B inh inactive.
For O=C(NC1CCN(c2cc(-c3ccc(F)cc3)[nH]n2)CC1)c1cccc2[nH]ccc12 the results were KDM5B inh 31.6µM*.
Screening c1cc2c(cc1N1CCC(N[C@H]3C[C@@H]4OCC[C@H]34)CC1)CCC2 returned KDM5B inh inactive.
Cc1ncsc1CN1C(=O)CO[C@H](c2ccc(NC(=O)c3ccccc3)cc2)[C@H]1CO was read as KDM5B inh inactive.
COc1ccc(-c2ccc3nnc(CNC(=O)c4cccc(C#N)c4)n3n2)cc1 was read as KDM5B inh 28.2µM*.
CCCCc1nnc2sc(-c3ccc(OC)c(OC)c3)nn12 was read as KDM5B inh inactive.
`COc1ccc(-c2nc(C)nc3c2CCN(C(=O)c2ccccc2)CC3)cc1` gave KDM5B inh inactive.
For O=C(NC1CCN(c2cc(-c3ccc(F)cc3)[nH]n2)CC1)c1ccccc1Cl the results were KDM5B inh inactive.
`COc1cccc(-c2nnnn2[C@H]2CO[C@H]3[C@@H]2OC[C@@H]3NS(=O)(=O)c2cccs2)c1` gave KDM5B inh inactive.
For O=C1c2cc(N3CCOCC3)nc(-c3cccc(CO)c3)c2CN1Cc1ccccc1 the results were KDM5B inh 35.5µM*.
For O=C(Nc1ccnn1Cc1ccccc1)c1cc(=O)c2cc(Cl)ccc2o1 the results were KDM5B inh inactive.
Screening CN(C)c1cc(=O)c2ccnc(-c3ccc(F)c(Cl)c3)c2o1 returned KDM5B inh 35.5µM*.
`CCCC(C)N(C)CC(=O)NC1(C#N)CCCCCC1` (configuration not stated) gave KDM5B inh inactive.
`COc1cc2c(cc1OC)C(C[C@H]1CN(C(=O)c3cccnc3)CC[C@H]1CC(=O)O)=NCC2` gave KDM5B inh inactive.
Cc1ccc2nc(C)cc(C(=O)N3CCC(c4cc(CC(=O)O)[nH]n4)CC3)c2c1 was read as KDM5B inh inactive.
For Cc1ccc(Nc2nc(N3CCCC3)nc3nccnc23)c(C)c1 the results were KDM5B inh inactive.
CC(=O)N1CCCN(c2ncnc3c2CN(C2CCCNCC2)C(=O)CN3C)CC1 (configuration not stated) was read as KDM5B inh inactive.
`COc1ncccc1-c1nccc2c(=O)cc(N(C)c3ccccc3)oc12` gave KDM5B inh inactive.
Screening Cc1cc2cc(-c3c(C)noc3C)nc(Nc3ccn(C)n3)c2o1 returned KDM5B inh inactive.
Screening C=CCNC(=O)c1ccc2cncn2c1 returned KDM5B inh 31.6µM*.
